Counter-ions that a name gives are not always drawn.
What follows are compounds tested on Escherichia coli IAI1 (assay: growth (OD595) fold change vs plate DMSO controls (fold change (ratio)); higher = more growth). Conditions: incubation time: 27 h, anaerobic, 37 °C.
In short: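 The 96-well mGAM cultures had been kept anaerobic for 27 h at 37 °C before being shaken and read at 595 nm. Blank subtraction, compound background correction with 20 µM compound solutions in water, and a calibration factor of 5 turned the readings into OD. Growth is given as the fold change versus the median of plate DMSO controls. Fold changes above 1.5 were set to NA, and the values are means of 2 biological replicates.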

SMILES	growth
Oc1c(Cl)cc(Cl)cc1Sc1cc(Cl)cc(Cl)c1O [Bithionol] (20 µM)	0.881
CO[C@@]1(NC(=O)C2SC(=C(C(N)=O)C(=O)O)S2)C(=O)N2C(C(=O)O)=C(CSc3nnnn3C)CS[C@@H]21 (some centres undefined) [Cefotetan] (20 µM)	0.0332
N#CC(c1ccc(Cl)cc1)c1c(Cl)cc(-n2ncc(=O)[nH]c2=O)cc1Cl (centres undefined) [Diclazuril] (20 µM)	0.993
CN(C)CCCN1c2ccccc2Sc2ccc(C(F)(F)F)cc21 [Triflupromazine hydrochloride] (20 µM)	1.04
CCC(=O)OCC(=O)[C@@]1(OC(=O)CC)[C@@H](C)C[C@H]2[C@@H]3CCC4=CC(=O)C=C[C@]4(C)[C@@]3(Cl)[C@@H](O)C[C@@]21C [Beclomethasone dipropionate] (20 µM)	0.997
O=C1CN(/N=C/c2ccc(-c3ccc([N+](=O)[O-])cc3)o2)C(=O)N1 [Dantrolene sodium salt] (20 µM)	0.986
CC(C)(C(=O)O)c1ccc(C(O)CCCN2CCC(C(O)(c3ccccc3)c3ccccc3)CC2)cc1 (centres undefined) [Fexofenadine hydrochloride] (20 µM)	1.02
C[C@H]1[C@@H](O)O[C@@H]2O[C@@]3(C)CC[C@H]4[C@H](C)CC[C@@H]1[C@@]24OO3 [Artenimol] (20 µM)	1.03
CC(C)(C)NC[C@H](O)COc1ccccc1C1CCCC1 [Penbutolol sulfate] (20 µM)	1.21
Cc1ccc(-c2ncc(Cl)cc2-c2ccc(S(C)(=O)=O)cc2)cn1 [Etoricoxib] (20 µM)	1.02
Clc1ccc(CO/N=C(\Cn2ccnc2)c2ccc(Cl)cc2Cl)c(Cl)c1 [Oxiconazole nitrate] (20 µM)	0.995
NCc1ccc(S(N)(=O)=O)cc1 [Mafenide hydrochloride] (20 µM)	1
c1ccc(-c2ccc(C(c3ccccc3)n3ccnc3)cc2)cc1 (centres undefined) [Bifonazole] (20 µM)	1.08
OC[C@H]1O[C@@H](O[C@H]2[C@H](O)[C@@H](O)[C@H](O)O[C@@H]2CO)[C@H](O)[C@@H](O)[C@H]1O [Lactose] (50 µM)	1.02
CC(CNC1CCCCC1)OC(=O)c1ccccc1 (centres undefined) [Hexylcaine hydrochloride] (20 µM)	0.961
CN(C)CCc1c[nH]c2ccc(Cn3cncn3)cc12 [Rizatriptan benzoate] (20 µM)	0.971
CC[N+]1(CC)CCC(=C(c2ccccc2)c2ccccc2)C1C (centres undefined) [Prifinium Bromide] (20 µM)	1.08
COc1ccc(C(=O)c2ccc(C)cc2)c(O)c1 [Mexenone] (20 µM)	0.407
CC(C)NCC(O)COc1ccc(CCOCC2CC2)cc1 (centres undefined) [Betaxolol hydrochloride] (20 µM)	0.969
COc1cc(N)cn[n+]1-c1ccccc1 [Amezinium metilsulfate] (20 µM)	1.04

SMILES	growth
C[C@H](NCc1ccc(OCc2cccc(F)c2)cc1)C(N)=O [Safinamide] (20 µM)	0.992
CC#C[C@]1(O)CC[C@H]2[C@@H]3CCC4=CC(=O)CCC4=C3[C@@H](c3ccc(N(C)C)cc3)C[C@@]21C [Mifepristone] (20 µM)	0.971
O=C1CCC(N2C(=O)c3ccccc3C2=O)C(=O)N1 (centres undefined) [Thalidomide] (20 µM)	0.98
CCCC(=O)Nc1ncnc2c1ncn2[C@@H]1O[C@@H]2COP(=O)(O)O[C@H]2[C@H]1OC(=O)CCC [Bucladesine sodium salt] (20 µM)	1.16
CCOC(=O)C1=C[C@@H](OC(CC)CC)[C@H](NC(C)=O)[C@@H](N)C1 [Oseltamivir phosphate] (20 µM)	0.987
Brc1c(NC2=NCCN2)ccc2nccnc12 [Brimonidine L-tartrate] (20 µM)	1.06
CC(C)(C)NC[C@H](O)COc1nsnc1N1CCOCC1 [Timolol maleate salt] (20 µM)	1.03
O=C(CCCN1CCC(O)(c2ccc(Cl)cc2)CC1)c1ccc(F)cc1 [Haloperidol] (20 µM)	0.6
OC[C@@H](O)[C@H](O)[C@@H](O)CO [Xylitol] (50 µM)	1.05
Cc1cnc(C(=O)NCCc2ccc(S(=O)(=O)NC(=O)NC3CCCCC3)cc2)cn1 [Glipizide] (20 µM)	0.966
Fc1ccc([C@@H]2CCNC[C@H]2COc2ccc3c(c2)OCO3)cc1 [Paroxetine hydrochloride] (20 µM)	1.06
Nc1nnc(-c2cccc(Cl)c2Cl)c(N)n1 [Lamotrigine] (20 µM)	0.978
Oc1c(Cl)cc(Cl)c(Cl)c1Cc1c(O)c(Cl)cc(Cl)c1Cl (20 µM)	0.939
Cc1c(Nc2ncccc2C(=O)O)cccc1C(F)(F)F [Flunixin meglumine] (20 µM)	1.04
COc1c(O)cc2c(c1O)[C@@H]1O[C@H](CO)[C@@H](O)[C@H](O)[C@H]1OC2=O [Bergenin] (20 µM)	1.05
Nc1c(CC(=O)O)cccc1C(=O)c1ccc(Br)cc1 [Bromfenac] (20 µM)	1.15
CNC[C@H](O)[C@@H](O)[C@H](O)[C@H](O)CO [Meglumine] (20 µM)	1.07
O=C(Nc1ccc([N+](=O)[O-])cc1Cl)c1cc(Cl)ccc1O [Niclosamide] (20 µM)	1.12
CN1CCN2c3ncccc3Cc3ccccc3C2C1 (centres undefined) [Mirtazapine] (20 µM)	1.01

Reference: the supplement of paper PMC12494721
